From PubChem BioAssay
KCNQ2 block – blocks the rat KCNQ2 potassium channel; O88943; CHO-K1 KCNQ2, FluxOR thallium flux, 20 min; hits give low values; B-score at 10 µM; 310,000 compounds, 1.1% hits; AID 2156;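 active = fluorescence ratio B-score at most minus 3 library SDs, with starting brightness B-score within 2 library SDs, cut at about -5.5 in these data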
Target sequence (O88943 whole entry, looked up): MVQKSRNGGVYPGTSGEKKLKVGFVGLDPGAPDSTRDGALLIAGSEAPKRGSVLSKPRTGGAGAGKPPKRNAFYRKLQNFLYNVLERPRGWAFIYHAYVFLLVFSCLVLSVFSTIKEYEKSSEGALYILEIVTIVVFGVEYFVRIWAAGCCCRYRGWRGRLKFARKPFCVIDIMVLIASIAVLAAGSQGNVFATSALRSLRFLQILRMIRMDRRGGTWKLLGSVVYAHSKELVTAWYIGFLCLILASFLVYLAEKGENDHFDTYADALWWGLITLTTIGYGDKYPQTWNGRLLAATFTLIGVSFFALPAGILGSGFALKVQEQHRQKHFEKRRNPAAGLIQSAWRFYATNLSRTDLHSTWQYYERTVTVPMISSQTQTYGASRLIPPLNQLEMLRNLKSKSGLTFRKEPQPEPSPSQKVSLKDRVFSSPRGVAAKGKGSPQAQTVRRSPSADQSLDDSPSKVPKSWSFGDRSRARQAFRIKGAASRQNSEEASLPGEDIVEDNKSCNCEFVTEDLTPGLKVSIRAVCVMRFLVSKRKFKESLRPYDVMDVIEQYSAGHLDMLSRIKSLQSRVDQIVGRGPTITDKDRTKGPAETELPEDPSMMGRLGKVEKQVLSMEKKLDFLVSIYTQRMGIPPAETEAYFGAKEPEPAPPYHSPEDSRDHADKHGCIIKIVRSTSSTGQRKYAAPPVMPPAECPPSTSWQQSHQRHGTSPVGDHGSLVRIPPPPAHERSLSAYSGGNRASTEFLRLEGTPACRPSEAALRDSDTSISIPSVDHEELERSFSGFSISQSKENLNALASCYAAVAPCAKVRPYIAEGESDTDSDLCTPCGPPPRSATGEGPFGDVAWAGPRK
KCNQ2 pot – KCNQ2 (rat) channel potentiation; 310,000 compounds, 0.54% hits; B-score at 10 µM; CHO-K1 KCNQ2, FluxOR thallium flux fluorescence; hits give high values; AID 2239;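 active = fluorescence ratio B-score at least 3 SD of library B-scores, with initial fluorescence B-score within 3 of them, cut at about 5.3 in these data; same plate scores as AID 2156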;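 also: B-score of peak minus minimum over baseline fluorescence ratio after K+ and Tl+ stimulus; positive B-score means potentiation of KCNQ2 with more thallium influx and brighter signal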
Each line names hits and unclear results; the compound was inactive in the other large screens. Sampled rows, rich in hits. Any-hit rate of the full collection: about 1.6%.

CCOc1cccc(CNCCO)c1OCc1ccc(Cl)cc1Cl	none
NCCc1nc(-c2ccccc2)cs1	none
N#Cc1c(NCCN)nc(-c2ccco2)c2c1CCCC2	none (no result: KCNQ2 pot)
Cc1ccccc1S(=O)c1ccccc1C(=O)O (stereo not given)	none (no result: KCNQ2 pot)
O=C(c1oc2ccccc2c1CSCc1ccccc1)N1CCN(c2ncccn2)CC1	KCNQ2 block -6.2
Cc1cccc2cc(CN(Cc3ccco3)C(=O)Nc3cccc(C#N)c3)c(Cl)nc12	none (no result: KCNQ2 pot)
CCOC(=O)c1c(CN(C)C)n(-c2ccccc2)c2cc(Br)c(OC)cc12	KCNQ2 block -6.24
C=CCn1c(CCCNC(=O)C(C)(C)C)nc2ccccc21	none
O=C(Nc1nn[nH]n1)c1cc(-c2ccc(Cl)c(Cl)c2Cl)nc2ccccc12	none (no result: KCNQ2 pot)
CCOc1ccc(S(=O)(=O)Nc2nc3ccccc3nc2Nc2ccc(N3CCOCC3)cc2)cc1	KCNQ2 block -5.6
Cc1ccc(NC(=O)c2cccc(C(=O)Nc3ccc(C)c(C)c3)n2)cc1C	KCNQ2 block -6.41
O=C(NC1CCCC1)c1ncn[nH]1	none (no result: KCNQ2 pot)
O=C(CCCc1ccccc1)Nc1ccnn1C1CCN(Cc2ccccn2)CC1	KCNQ2 pot 6.4
Cc1ccc(C2(C)NC(=O)N(CC(=O)NC(=O)NC(C)C)C2=O)cc1 (stereo not given)	none (no result: KCNQ2 pot)
COc1ccc2oc(=N)c(C(=O)Nc3ccc(C)cc3)cc2c1	none (no result: KCNQ2 pot)
COc1ccccc1NC(=O)CSc1nc(=O)n(CCN2CCOCC2)c2c1CCC2	none
CCc1ccc2nc(SCC(=O)Nc3nnc(C)s3)c(C)cc2c1	none
O=C(Nc1ccccc1C(F)(F)F)C1CCN(C(=O)c2cccs2)CC1	none
CC1CCCCC1NC(=O)CNC(=O)c1ccco1 (stereo not given)	none
c1ccc(CNc2ncnc3nc[nH]c23)cc1	none
Oc1ccc2ccccc2c1CNc1ccc(Br)cn1	KCNQ2 block -6.2
Cc1ccc(NS(=O)(=O)c2cccc(C(=O)NCC(c3ccc(F)cc3)N3CCOCC3)c2)cc1 (stereo not given)	none (no result: KCNQ2 pot)
O=C(CCNC(=O)c1ccccc1Cl)NCCC1=CCCCC1	none
COc1ccc(C(CNC(=O)COc2ccc(Cl)c(C)c2)N2CCCCC2)cc1 (stereo not given)	KCNQ2 block -5.92
COC(=O)N1C(=O)[C@](c2ccsc2)(C(C)C)N1C(=O)OC	none
COc1ccc(C(=O)N/C(=C\c2ccccc2)C(=O)Nc2ccc(C(=O)O)cc2)cc1	none
N/C(Cn1cncn1)=N\NC(=O)C(=O)Nc1cccc(C(F)(F)F)c1	none (no result: KCNQ2 pot)
COC(=O)[C@H](Cc1ccccc1)NC(=O)c1cc(COc2c(F)cccc2F)on1	none
Cc1cc2oc(=O)cc(CN3CCc4ccccc43)c2cc1Cl	KCNQ2 block -6.4
CC1(C)CN=C(N(C(=O)Nc2ccccc2)c2ccccc2F)S1	none (no result: KCNQ2 pot)
CCNc1nc(NCC)n2c(SC(C(=O)Nc3cc(C)ccc3C)c3ccccc3)nnc2n1 (stereo not given)	none (no result: KCNQ2 pot)
Cc1oc(-c2nc3ccccc3n2C)cc1C(=O)c1ccccc1	KCNQ2 block -6.6
CC(C)C1CCN(C(=O)C2CCC(=O)N(CCc3ccc(Cl)cc3)C2)CC1 (stereo not given)	none (no result: KCNQ2 pot)
Cc1nc(NCCc2ccccc2)sc1C(=O)N(C)C	none
O=C(Nc1ccccc1-c1nnc(SCc2ccccc2Cl)o1)c1ccccc1	none (no result: KCNQ2 pot)
CCN(CC)c1nc2ccccc2n(Cc2cccc(OC)c2)c1=O	none (no result: KCNQ2 pot)
Cc1ccc(C(=O)c2ccccc2C(=O)Nc2ccccc2)cc1	none
O=C(NCc1ccccc1Cl)c1ccccc1CCc1ccccc1	KCNQ2 block -5.56
NS(=O)(=O)c1ccc(CCNC(=O)CN2CCC(Cc3ccccc3)CC2)cc1	none
CCn1c(C)c(C)c2cc(C(=O)Nc3cccc(Cl)c3)ccc21	KCNQ2 block -6.57
O=C(NC(=S)NCc1cccnc1)c1cc2ccccc2o1	none
CCN(CC)S(=O)(=O)c1cc(-c2nnc(-c3ccc(Br)cc3)o2)ccc1Br	KCNQ2 block -7
O=C1CCCN1CCCNc1ncnc2sccc12	none
O=C(CSc1nnc(-c2ccc(Cl)cc2)n1Cc1ccco1)NCc1ccc2c(c1)OCO2	KCNQ2 block -5.9
CCN(CC)C(=O)COc1c(-c2ccco2)oc2ccccc2c1=O	none
Cc1sc2ncnc(SCC(=O)N3CCCCC3)c2c1C	none
CCC(=O)N1CCc2cc(S(=O)(=O)CCC(=O)Nc3ccc(C)cn3)ccc21	none
C=CCn1c(C(C)NC(=O)C(C)(C)C)nc2ccccc21 (stereo not given)	KCNQ2 block -6.6
Cc1cc(C)c(C(=O)NC2CCCc3c2cnn3-c2cccc(C)c2C)o1 (stereo not given)	KCNQ2 block -6.6
CC(C)(C)c1ccccc1NC(=O)CN1C(=O)NC(Cc2ccccc2)C1=O (stereo not given)	none
Cc1ccccc1-c1nc(CS(=O)(=O)CC(=O)NCCN2CCCC2)c(C)o1	none (no result: KCNQ2 pot)
CCOC(=O)c1c(NC(=S)NC)sc2c1CC(C)(C)SC2	KCNQ2 pot 11
CN(C)C(CNc1ncnc2sc3c(c12)CCCC3)c1ccco1 (stereo not given)	none
Cc1ccc(CNC(=O)c2cn(C3CCCCC3)c(=O)c3c2c2ccccc2n3C)o1	none (no result: KCNQ2 pot)
c1ccc(CCNc2ncnc3ccccc23)cc1	none (no result: KCNQ2 pot)
CCCCn1c(=O)[nH]c(=O)c2c1ncn2Cc1ccco1	none
CCOC(=O)C1CCN(C(=O)c2ccc3c(=O)n4nc(Nc5cc(C)ccc5C)sc4nc3c2)CC1	KCNQ2 block -5.8
O=C(NNc1ccc([N+](=O)[O-])cc1)C1CC1c1ccccc1 (stereo not given)	KCNQ2 pot 6.33
CCOc1ccccc1Nc1ccnc2cc(Cl)ccc12	none
CC(SC1=Nc2ccccc2C2CC=NN12)C(=O)NC1(C#N)CCCCC1 (stereo not given)	KCNQ2 block -8.7
Cc1ccc(S(=O)(=O)c2c(C)nn(C(C)(C)C)c2OC(=O)C(C)C)cc1	none (no result: KCNQ2 pot)
CCOC(=O)c1sc(NC(=O)c2ccncc2)c(C#N)c1C	none
CCn1nc(C)c(CN2CCC(n3nccc3NC(=O)Cc3ccccc3)CC2)c1C	none
CC1=NN(c2ccccc2)C(=O)/C1=C/c1ccc(-c2ccc(C)c(C(=O)O)c2)o1	KCNQ2 pot 6.8
Cc1ccc(-n2nc3c(c2NC(=O)c2ccc4c(c2)OCO4)CS(=O)(=O)C3)c(C)c1	none
COc1ccc(C(=O)COC(=O)c2cccc(-n3cnnn3)c2)c(OC)c1	none
OC(CNCC1CCCO1)Cn1c2ccc(Cl)cc2c2cc(Cl)ccc21 (stereo not given)	KCNQ2 block -7.6
Cc1cc(C(=O)NCc2cccc(Cl)c2)c2ccccc2n1	none (no result: KCNQ2 pot)
CC(C)c1ccc(/C=C/C(=O)n2nnc3ccccc32)cc1	KCNQ2 block -6.21
CCOC(=O)CC1(NC(=O)c2cc(COc3c(F)cccc3F)on2)CCCCC1	KCNQ2 block -5.7
Cc1cc(C)c2sc(N(CCCN(C)C)C(=O)c3ccc(S(=O)(=O)N4CCc5ccccc5C4)cc3)nc2c1	none (no result: KCNQ2 pot)
COc1ccc(NC(=O)Cn2c(NCC(C)O)nc3ccccc32)cc1Cl (stereo not given)	none
COc1ccc(CNC(=O)C(c2ccco2)N(Cc2cccs2)C(=O)Cc2cccs2)cc1 (stereo not given)	none
